Measurements published in PubChem BioAssay (Tox21).
Inconclusive results are not listed. Active and inactive are the calls of the source. Unless noted, calls come from the whole dose curve.

Experiments:
[1] = Nuclear factor erythroid 2-related factor 2/antioxidant responsive element (Nrf2/ARE) small molecule agonists: qHTS cell viability counter screen in human keratinocytes (AID 1919968; active = well fitted curve in the direction sought with a large enough effect in the repeat runs; an effect the other way counts as inactive or inconclusive; note: nearly all actives have a fitted effect of over 55% in size)
How it was run: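 Viability counter-screen: KeratinoSens reporter cells, DMSO-delivered compounds, 23 h at 37 C, CellTiter-Fluor fluorescence.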

[2] = target: Gonadotropin-releasing hormone receptor (Homo sapiens) (UniProt P30968); test: Human gonadotropin-releasing hormone receptor (GnRHR) small molecule agonists, calcium flux assay in GnRHR-HEK293 cells (AID 1920063); note: nearly all actives have a fitted effect of over 35% in size
How it was run: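 Tox21-format agonist screen using human GnRHR-expressing HEK293 cells and a fluorescent calcium dye; kinetic 3-min fluorescence reading after compound addition, 15-point concentration series run in triplicate.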

[3] = target: KiSS-1 receptor (Homo sapiens) (UniProt Q969F8); test: Human kisspeptin (KISS1R) small molecule agonists, calcium flux assay in KISS1R-HEK293 cells (AID 1920064; active = well fitted curve in the direction sought with a large enough effect in the repeat runs; an effect the other way counts as inactive or inconclusive)
How it was run: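 Intracellular calcium mobilization in KISS1R-HEK293 cells was recorded by fluorescence (Ex/Em 480/540) for 3 min following compound addition to cells pre-loaded 1 h with calcium dye.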

[4] = G protein-coupled receptor (GPCR) small molecule agonists, calcium flux assay: HEK293 wild type cell line counter screen (AID 1920065)
How it was run: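 In this agonist-mode screen, ATP is the positive control and DMSO the vehicle. Cells grow 18 h before a 1 h dye incubation at 37 C; signal is taken at Ex/Em 480/540 over 3 min.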

[5] = p53 small molecule agonists, cell-based qHTS assay with human liver microsomes (AID 1963577)
How it was run: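 p53RE-bla reporter cells were pre-incubated 5 h at 37 C, then treated with compounds plus human liver microsomes (0.5 mg/mL final) and NADPH (0.5 mg/mL final) for 16 h at 37 C. Beta-lactamase activity was read by LiveBLAzer fluorescence after 2 h at room temperature.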

[6] = p53 small molecule agonists, cell-based qHTS assay with rat liver microsomes (AID 1963578)
How it was run: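 p53RE-bla cells were exposed to compounds together with rat liver microsomes (0.5 mg/mL final) and NADPH (0.5 mg/mL final) for 16 h at 37 C, then read by LiveBLAzer beta-lactamase fluorescence after 2 h at room temperature.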

[7] = p53 small molecule agonists, cell-based qHTS assay with human liver microsomes: qHTS cell viability counter screen (AID 1963579); note: nearly all actives have a fitted effect of over 45% in size
How it was run: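 p53RE-bla cells (4,000/well) were pre-incubated 5 h at 37 C, then given compounds in DMSO plus human liver microsomes (0.5 mg/mL final) and NADPH (0.5 mg/mL final) for 16 h at 37 C. Viability was read by CellTiter-Glo luminescence.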

[8] = p53 small molecule agonists, cell-based qHTS assay with rat liver microsomes: qHTS cell viability counter screen (AID 1963580); note: nearly all actives have a fitted effect of over 45% in size
How it was run: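 HCT-116 p53RE-bla, 4,000 cells/well, 5 h pre-incubation; cpd + rat liver microsomes 0.5 mg/mL + NADPH 0.5 mg/mL (final); 16 h, 37 C; CellTiter-Glo, 30 min RT; luminescence.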

[9] = p53 small molecule agonists, cell-based qHTS assay (AID 1963582; active = well fitted activation curve with a large enough effect in the signal ratio in the repeat runs, not every such curve was filed as active; the % refers to the signal ratio)
How it was run: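 Agonist activity was scored from beta-lactamase FRET fluorescence in p53RE-bla cells treated 16 h at 37 C with compounds in DMSO, substrate incubation being 2 h at room temperature.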

[10] = target: 5-hydroxytryptamine receptor 2A (Homo sapiens) (UniProt P28223); test: 5-hydroxytryptamine receptor 2A (HTR2A) small molecule antagonists, cell-based qHTS assay (AID 1963586); note: nearly all actives have a fitted effect of over 45% in size
How it was run: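 Antagonist-mode intracellular calcium assay: DOI (4 nM) added after 5 min compound pre-incubation at room temperature to dye-loaded HTR2A-CHO cells. Fluorescence followed for 3 min, sampled every second.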

[11] = target: 5-hydroxytryptamine receptor 2A (Homo sapiens) (UniProt P28223); test: 5-hydroxytryptamine receptor 2A (HTR2A) small molecule agonists, cell-based qHTS assay (AID 1963587); note: nearly all actives have a fitted effect of over 30% in size
How it was run: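 Kinetic calcium-flux fluorescence (2 min, 1 sec intervals) after compound addition in agonist mode. HTR2A-CHO cells were cultured 18 h, then dye-loaded 1 h at 37 C.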

[12] = target: Muscarinic acetylcholine receptor M1 (Homo sapiens) (UniProt P11229); test: Cholinergic receptor muscarinic 1 (CHRM1) small molecule antagonists, cell-based qHTS assay (AID 1963588); note: nearly all actives have a fitted effect of over 40% in size
How it was run: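 CHRM1-CHO calcium-flux assay, antagonist mode. Cells were seeded 18 h, dye-loaded 1 h at 37 C and given compound for 5 min at RT, then acetylcholine was added at 50nM. FDSS fluorescence was read 3 min; 15 concentrations, three runs.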

[13] = target: Muscarinic acetylcholine receptor M1 (Homo sapiens) (UniProt P11229); test: Cholinergic receptor muscarinic 1 (CHRM1) small molecule agonists, cell-based qHTS assay (AID 1963589); note: nearly all actives have a fitted effect of over 35% in size
How it was run: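 Stable CHRM1-CHO cells (human receptor) were incubated 18 h, dye-loaded for 1 h at 37 C and exposed to test compounds for agonist activity, with calcium-dependent fluorescence followed kinetically.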

[14] = cAMP Responsive Elements (CRE) small molecule agonists, cell-based qHTS assay (AID 1963590)
How it was run: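 FRET-based beta-lactamase readout (LiveBLAzer B/G, 2 h RT) quantified CRE activation in HEK 293T CRE-bla cells after 3 h treatment with DMSO-dissolved compounds.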

[15] = cAMP Responsive Elements (CRE) small molecule antagonists, cell-based qHTS assay (AID 1963591; active = well fitted inhibition curve with a large enough effect in the signal ratio in the repeat runs, not every such curve was filed as active; the % refers to the signal ratio)
How it was run: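 qHTS in CRE-bla HEK 293T cells: compound in DMSO, then 0.25 uM NKH477 (final), 3 h at 37 °C/5% CO2; beta-lactamase FRET read-out after 2 h substrate incubation.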

[16] = target: Beta-2 adrenergic receptor (Homo sapiens) (UniProt P07550); test: Adrenergic beta2 receptor (ADRB2) small molecule antagonists, cell-based qHTS assay (AID 1963592); note: series mostly up to about 92 µM; nearly all actives have a fitted effect of over 50% in size
How it was run: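 Cells (CHO, stable ADRB2 overexpression) incubated 18-20hr at 37C; compounds added from DMSO; agonist mix (1nM isoproterenol, 100uM IBMX, 25uM Ro-20-1724) added; 0.5hr RT; d2-cAMP and anti-cAMP-cryptate added; 1hr RT; 665/615 nm read.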

[17] = target: Beta-2 adrenergic receptor (Homo sapiens) (UniProt P07550); test: Adrenergic beta2 receptor (ADRB2) small molecule agonists, cell-based qHTS assay (AID 1963593);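 note: CHO cells stably overexpressing human ADRB2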
How it was run: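 CHO cells stably over-expressing ADRB2 were plated overnight at 37C, then dosed with compounds plus a stimulation mix containing 100uM IBMX and 25uM Ro-20-1724 for 0.5hr at room temperature. cAMP was measured by HTRF competition, 1hr.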

[18] = target: D(2) dopamine receptor (Homo sapiens) (UniProt P14416); test: Dopamine D2 receptor (DRD2) small molecule agonists, cell-based qHTS assay (AID 1963594); note: nearly all actives have a fitted effect of over 35% in size
How it was run: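 cAMP accumulation in DRD2-HEK293 cells measured by HTRF after 1 h detection; compounds added 10 min before NKH477 (200nM […]) forskolin-analogue stimulation, 30 min at room temperature, with Ro20-1724 present at 0.1 mM final.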

[19] = target: D(2) dopamine receptor (Homo sapiens) (UniProt P14416); test: Dopamine D2 receptor (DRD2) small molecule antagonists, cell-based qHTS assay (AID 1963595; active = well fitted inhibition curve with a large enough effect in the signal ratio in the repeat runs, with a control signal flat; the % refers to the signal ratio)
How it was run: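 Readout: HTRF cAMP, cAMP-d2 competing with cellular cAMP for anti-cAMP cryptate, read after 1 h. Cells: DRD2-HEK293. Conditions: 0.1 mM Ro20-1724, 12 nM quinpirole, 200 nM NKH477, 30 min RT.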

[20] = p53 small molecule agonists, cell-based qHTS assay: qHTS cell viability counter screen (AID 1963581); note: nearly all actives have a fitted effect of over 45% in size
How it was run: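 Compounds are pinned onto HCT-116 p53RE-bla cells and left 16 h at 37 C. Following the reporter FRET read, ATP is quantified by CellTiter-Glo luminescence after 30 min at room temperature.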

Measured: Potency

Sequence of 5-hydroxytryptamine receptor 2A (Homo sapiens) (P28223 whole entry, looked up): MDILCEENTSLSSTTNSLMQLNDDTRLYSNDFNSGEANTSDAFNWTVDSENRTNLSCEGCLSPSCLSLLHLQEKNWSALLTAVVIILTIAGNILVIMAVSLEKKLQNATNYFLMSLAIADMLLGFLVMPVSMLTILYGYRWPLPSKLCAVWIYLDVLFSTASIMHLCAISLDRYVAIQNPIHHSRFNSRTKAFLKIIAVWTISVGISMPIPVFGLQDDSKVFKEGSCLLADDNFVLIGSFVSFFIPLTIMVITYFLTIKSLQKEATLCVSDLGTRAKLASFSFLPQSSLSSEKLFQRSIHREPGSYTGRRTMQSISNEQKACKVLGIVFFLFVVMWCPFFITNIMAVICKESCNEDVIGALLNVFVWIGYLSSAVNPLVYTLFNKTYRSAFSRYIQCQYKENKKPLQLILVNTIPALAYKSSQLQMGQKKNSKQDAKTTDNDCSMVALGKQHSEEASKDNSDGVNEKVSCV
Sequence of KiSS-1 receptor (Homo sapiens) (Q969F8 whole entry, looked up): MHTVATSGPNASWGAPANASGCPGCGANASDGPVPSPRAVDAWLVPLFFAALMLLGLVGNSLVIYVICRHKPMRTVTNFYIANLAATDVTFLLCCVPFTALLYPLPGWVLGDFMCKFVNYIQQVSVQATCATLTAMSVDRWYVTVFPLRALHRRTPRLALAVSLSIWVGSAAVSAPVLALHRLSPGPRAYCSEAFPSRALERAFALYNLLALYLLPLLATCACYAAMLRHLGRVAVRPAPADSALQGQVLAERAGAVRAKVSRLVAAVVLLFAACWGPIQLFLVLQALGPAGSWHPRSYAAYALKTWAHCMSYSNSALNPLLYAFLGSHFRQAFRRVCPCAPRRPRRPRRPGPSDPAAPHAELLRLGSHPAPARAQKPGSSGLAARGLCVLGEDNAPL
Sequence of D(2) dopamine receptor (Homo sapiens) (P14416 whole entry, looked up): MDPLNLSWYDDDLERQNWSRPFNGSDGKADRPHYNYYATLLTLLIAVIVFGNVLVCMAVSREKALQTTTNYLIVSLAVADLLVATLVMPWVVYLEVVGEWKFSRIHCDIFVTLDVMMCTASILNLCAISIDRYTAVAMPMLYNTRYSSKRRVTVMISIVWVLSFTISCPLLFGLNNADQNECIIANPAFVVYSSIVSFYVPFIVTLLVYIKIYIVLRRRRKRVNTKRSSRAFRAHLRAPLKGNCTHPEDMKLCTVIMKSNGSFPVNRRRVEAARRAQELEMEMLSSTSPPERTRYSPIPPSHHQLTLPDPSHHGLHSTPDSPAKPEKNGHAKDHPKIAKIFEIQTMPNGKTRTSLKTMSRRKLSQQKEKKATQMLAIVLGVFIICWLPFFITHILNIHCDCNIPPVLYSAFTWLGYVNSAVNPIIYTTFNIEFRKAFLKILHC
Sequence of Beta-2 adrenergic receptor (Homo sapiens) (P07550 whole entry, looked up): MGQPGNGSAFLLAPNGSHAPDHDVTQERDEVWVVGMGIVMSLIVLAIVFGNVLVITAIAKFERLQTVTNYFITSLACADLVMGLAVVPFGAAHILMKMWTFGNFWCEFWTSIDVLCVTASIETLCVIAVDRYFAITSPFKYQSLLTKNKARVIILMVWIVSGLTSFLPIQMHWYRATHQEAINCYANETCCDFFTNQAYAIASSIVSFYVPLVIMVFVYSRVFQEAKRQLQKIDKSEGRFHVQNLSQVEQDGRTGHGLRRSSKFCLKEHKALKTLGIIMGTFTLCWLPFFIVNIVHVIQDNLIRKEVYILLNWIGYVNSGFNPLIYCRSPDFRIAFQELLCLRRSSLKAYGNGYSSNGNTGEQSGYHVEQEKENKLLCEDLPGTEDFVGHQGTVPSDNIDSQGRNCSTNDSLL
Sequence of Muscarinic acetylcholine receptor M1 (Homo sapiens) (P11229 whole entry, looked up): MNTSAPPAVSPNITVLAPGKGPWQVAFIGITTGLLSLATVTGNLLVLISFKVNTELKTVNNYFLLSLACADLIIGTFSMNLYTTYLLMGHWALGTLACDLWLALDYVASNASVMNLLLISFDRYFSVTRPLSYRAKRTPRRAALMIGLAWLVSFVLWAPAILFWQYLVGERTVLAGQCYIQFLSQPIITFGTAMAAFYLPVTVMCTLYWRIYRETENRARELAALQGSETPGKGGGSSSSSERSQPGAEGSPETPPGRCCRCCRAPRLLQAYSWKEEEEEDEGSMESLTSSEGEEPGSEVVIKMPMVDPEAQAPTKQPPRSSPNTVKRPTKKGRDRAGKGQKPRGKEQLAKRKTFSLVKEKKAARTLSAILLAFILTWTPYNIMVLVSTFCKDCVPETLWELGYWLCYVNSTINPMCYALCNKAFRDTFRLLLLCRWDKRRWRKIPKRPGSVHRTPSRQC
Sequence of Gonadotropin-releasing hormone receptor (Homo sapiens) (P30968 whole entry, looked up): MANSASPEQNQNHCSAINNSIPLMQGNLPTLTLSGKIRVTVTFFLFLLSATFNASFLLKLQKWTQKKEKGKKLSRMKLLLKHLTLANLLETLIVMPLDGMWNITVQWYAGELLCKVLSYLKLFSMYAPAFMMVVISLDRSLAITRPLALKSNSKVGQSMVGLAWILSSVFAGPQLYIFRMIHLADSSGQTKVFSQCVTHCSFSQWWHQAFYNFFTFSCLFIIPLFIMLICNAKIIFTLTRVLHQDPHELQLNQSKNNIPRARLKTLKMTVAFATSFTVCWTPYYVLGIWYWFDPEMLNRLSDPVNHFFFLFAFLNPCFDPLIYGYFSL

C=CC(=O)OCCOC(=O)C=C
not listed: [20]
inactive: all other assays above

CC(C)(CCl)c1ccccc1
not listed: [13] | [20]
inactive: all other assays above

OCCOCCN1CCN(C2=Nc3ccccc3Sc3ccccc32)CC1
not listed: [9] | [10] | [11] | [12] | [13] | [14] | [15] | [18]
inactive: all other assays above

CCCCCC/C(C=O)=C\c1ccccc1
not listed: [5] | [6] | [9]
inactive: all other assays above

CCOC(=O)CC(C)=O
not listed: [5] | [6] | [9] | [15] | [17] | [19]
inactive: all other assays above

CC(=O)OCC(=O)[C@@]1(O)CC[C@H]2[C@@H]3CCC4=CC(=O)C=C[C@]4(C)[C@H]3[C@@H](O)C[C@@]21C
not listed: [5] | [6] | [9] | [11] | [12] | [13] | [15]
inactive: all other assays above

O=C(O)[C@@H]1[C@H]2C[C@H]3c4[nH]c5ccccc5c4CCN3C[C@@H]2CC[C@@H]1O
not listed: [4] | [19]
inactive: all other assays above

C[C@]12CC[C@@H]3c4ccc(O)cc4CC[C@H]3[C@@H]1CCC2=O
inactive: [1] | [2] | [3] | [4] | [7] | [8] | [20] | [15] | [16] | [19]
